Laboratory results taken from PubChem BioAssay (EPA / NIEHS).
Records with an inconclusive call do not appear. Calls of active or inactive are those of the source. Rule for the calls, unless noted: active = hit-call score of the fitted dose curve at least 0.9, where 1 is the maximum; inactive = score below 0.9.

Legend:
[1] = molecular target: Hepatocyte nuclear factor 6 (Homo sapiens) (UniProt Q9UBC0); experiment: ATG_HNF6_CIS: Attagene CIS-FACTORIAL HepG2 Assay for human Hepatocyte Nuclear Factor 6 (HNF6) (AID 2282952); details: HepG2 Attagene cis-factorial HNF6 reporter transcription; actives raise or lower the signal
Method in brief: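 Multiplexed mRNA reporter assay in transfected HepG2; 24 h dosing; RT-PCR plus capillary electrophoresis fluorescence; DMSO-referenced bidirectional curve fitting.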

[2] = molecular target: Heat shock factor protein 1 (Homo sapiens) (UniProt Q00613); experiment: ATG_HSE_CIS: Attagene CIS-FACTORIAL HepG2 Assay for human Heat Shock Transcription Factor 1 (HSE) (AID 2282953); details: HepG2 HSE cis-reporter, Attagene RNA transcription; actives raise or lower the signal
Method in brief: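 Read-out: fluorescence of reporter-specific RT-PCR fragments separated by capillary electrophoresis. HepG2 carrying transfected cis-element reporter units; 24 h dosing; activity fitted in both directions relative to DMSO baseline.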

[3] = ATG_MRE_CIS: Attagene CIS-FACTORIAL HepG2 Assay for human Metal Responsive Element (MRE) (AID 2282954); details: HepG2 MRE cis-reporter transcription, Attagene multiplex; actives raise or lower the signal
Method in brief: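 After a 24 h chemical exposure, transiently transfected HepG2 cells yield RNA whose reporter sequences are amplified, FAM-labelled and sized by capillary electrophoresis. Curves are fitted bidirectionally relative to DMSO.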

[4] = molecular target: Paired box protein Pax-6 (Homo sapiens) (UniProt P26367); experiment: ATG_Pax6_CIS: Attagene CIS-FACTORIAL HepG2 Assay for human Paired Box 6 (PAX6) (AID 2282956); details: HepG2 CIS-FACTORIAL PAX6 reporter transcription, RNA readout; actives raise or lower the signal
Method in brief: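 After twenty-four hours of chemical exposure, transfected HepG2 cells are harvested for RNA. Cis-promoter reporter transcripts are amplified, fluorescently labelled and sized by capillary electrophoresis, with gain and loss of signal scored against DMSO.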

[5] = ATG_PXRE_CIS: Attagene CIS-FACTORIAL HepG2 Assay for human Pregnane X Receptor Element (PXRE) (AID 2282957); details: HepG2 Attagene CIS-FACTORIAL PXRE reporter, mRNA; actives raise or lower the signal
Method in brief: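 Cells: HepG2, transiently transfected reporter units under cis promoter control. Exposure: 24 h. Detection: reporter mRNA via RT-PCR/CE fluorescence; bidirectional fitting, DMSO-referenced.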

[6] = ATG_PPRE_CIS: Attagene CIS-FACTORIAL HepG2 Assay for human Peroxisome Proliferator-activated Response Element (PPRE) (AID 2282958); details: HepG2 PPRE cis-element reporter, Attagene transcription factor profiling; actives raise or lower the signal
Method in brief: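 Multiplexed reporter transcription units under cis-regulatory promoters were transfected into HepG2 cells to capture endogenous factor activity. A 24 h incubation preceded RNA isolation and fluorescent RT-PCR fragment analysis.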

[7] = ATG_RORE_CIS: Attagene CIS-FACTORIAL HepG2 Assay for human RAR-related Orphan Receptor Element (RORE) (AID 2282959); details: HepG2 Attagene cis-factorial RORE reporter, mRNA; actives raise or lower the signal
Method in brief: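 Fluorescence intensity of reporter-specific cDNA fragments, separated by capillary electrophoresis, gives the signal. Source: HepG2 liver cells transiently transfected with cis-element reporters and exposed 24 h; DMSO-normalized bidirectional fit.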

[8] = ATG_Sox_CIS: Attagene CIS-FACTORIAL HepG2 Assay for human SRY-box transcription factor (SOX) (AID 2282960); details: HepG2 Attagene cis-factorial SOX reporter, mRNA; actives raise or lower the signal
Method in brief: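 After 24 h of chemical treatment, transfected HepG2 reporter cells are lysed for total RNA. Transcript levels come from RT-PCR with labelled primer extension and capillary electrophoresis, analysed bidirectionally versus DMSO.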

[9] = molecular target: Transcription factor Sp1 (Homo sapiens) (UniProt P08047); experiment: ATG_Sp1_CIS: Attagene CIS-FACTORIAL HepG2 Assay for human Specificity Protein 1 (Sp1) (AID 2282961); details: HepG2 Sp1 cis-reporter transcription, actives raise or lower the signal
Method in brief: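 Sp1-driven reporter mRNA, read as capillary electrophoresis fluorescence after RT-PCR, in transiently transfected HepG2 cells dosed for 24 h; signal change in either direction relative to DMSO.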

[10] = ATG_SREBP_CIS: Attagene CIS-FACTORIAL HepG2 Assay for human Sterol Regulatory Element Binding (SREBP) (AID 2282962); details: HepG2 Attagene cis-factorial SREBP reporter, mRNA; actives raise or lower the signal
Method in brief: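 Twenty-four hours after chemical dosing of transfected HepG2 cultures, reporter RNA was converted to cDNA, amplified, end-labelled with 6-FAM and resolved by capillary electrophoresis. Responses were fitted relative to DMSO.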

[11] = molecular target: Signal transducer and activator of transcription 3 (Homo sapiens) (UniProt P40763); experiment: ATG_STAT3_CIS: Attagene CIS-FACTORIAL HepG2 Assay for human Signal Transducer and Activator of Transcription 3 (STAT3) (AID 2282963); details: HepG2, Attagene cis-factorial STAT3 reporter transcription; actives raise or lower the signal
Method in brief: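 After a 24 h compound incubation, total RNA from MRTU-transfected HepG2 cells was converted to cDNA and reporter sequences PCR-amplified, labelled and profiled by capillary electrophoresis. Gain and loss of signal were referenced to DMSO.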

[12] = ATG_TA_CIS: Attagene CIS-FACTORIAL HepG2 Assay for human TA Basal Promoter (AID 2282964); details: HepG2 Attagene CIS-factorial TA basal promoter reporter; actives raise or lower the signal
Method in brief: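 Transfected HepG2, 24 h compound exposure; RNA → RT-PCR → FAM primer extension → HpaI cut → CE fluorescence. Gain/loss-of-signal fitted against DMSO negative control. Background-control readout.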

[13] = ATG_TCF_b_cat_CIS: Attagene CIS-FACTORIAL HepG2 Assay for human T-Cell-Factor with beta-catenin (TCF/b-cat) (AID 2282965); details: HepG2 TCF/beta-catenin cis-reporter transcription, actives raise or lower the signal
Method in brief: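 Measured: reporter mRNA in HepG2 transiently transfected with cis-promoter reporter units, 24 h after chemical addition. Fitting was bidirectional, DMSO as negative control.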

[14] = ATG_TAL_CIS: Attagene CIS-FACTORIAL HepG2 Assay for human TAL Basal Promoter (AID 2282966); details: HepG2 Attagene cis-factorial TAL promoter reporter; actives raise or lower the signal;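 note: background control endpoint measuring basal TAL promoter reporter mRNA not a specific factor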
Method in brief: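 RT-PCR plus capillary electrophoresis quantifies reporter mRNA induction in transiently transfected HepG2 cells after 24 h chemical treatment. DMSO serves as negative control and baseline for bidirectional fitting.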

[15] = ATG_TGFb_CIS: Attagene CIS-FACTORIAL HepG2 Assay for human Transforming Growth Factor (TGF) (AID 2282967); details: HepG2 Attagene CIS TGFb reporter, mRNA transcription; actives raise or lower the signal
Method in brief: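 Readout: fluorescently labeled reporter cDNA fragments resolved by capillary electrophoresis after RT-PCR. Transfected HepG2 cells dosed for 24 h; endogenous TF activity at TGFB1-linked cis element; gain or loss fitted relative to DMSO.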

[16] = ATG_VDRE_CIS: Attagene CIS-FACTORIAL HepG2 Assay for human Vitamin D Receptor Element (VDRE) (AID 2282968); details: HepG2 VDRE cis-reporter transcription, actives raise or lower the signal
Method in brief: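 In transiently transfected HepG2 liver cells, gain or loss of reporter mRNA after 24 h exposure is scored relative to DMSO, using fluorescence detection by capillary electrophoresis of RT-PCR products.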

[17] = ATG_PBREM_CIS: Attagene CIS-FACTORIAL HepG2 Assay for human Phenobarbital-responsive Enhancer Module (PBREM) (AID 2282955); details: HepG2 PBREM cis-reporter, Attagene multiplexed transcription; actives raise or lower the signal
Method in brief: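 After a 24 h incubation with test chemical, transfected HepG2 cells yield total RNA; reporter-specific RT-PCR products are fluorescently labelled, HpaI-digested and resolved by capillary electrophoresis against ROX size standards.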

[18] = molecular target: Nuclear receptor subfamily 1 group I member 3 (Homo sapiens) (UniProt Q14994); experiment: ATG_CAR_TRANS: Attagene TRANS-FACTORIAL HepG2 Assay for human Constitutive Androstane Receptor (CAR) (AID 2282969; active = hit-call score of the fitted dose curve at least 0.9, where 1 is the maximum;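 note: activators raise reporter mRNA above DMSO so AC50 marks induction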); details: HepG2 Attagene TRANS-FACTORIAL CAR reporter
Method in brief: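 Readout is reporter mRNA induction, quantified by fluorescent primer extension and capillary electrophoresis after RT-PCR. Cells were HepG2 transiently carrying chimeric NR-Gal4 constructs with GAL4-UAS reporters, treated for 24 h; activity scored upward from DMSO.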

[19] = molecular target: Estrogen receptor (Homo sapiens) (UniProt P03372); experiment: ATG_ERa_TRANS: Attagene TRANS-FACTORIAL HepG2 Assay for human Estrogen Receptor alpha (ERa) (AID 2282970; active = hit-call score of the fitted dose curve at least 0.9, where 1 is the maximum); details: HepG2 Attagene TRANS ERa GAL4 reporter, mRNA
Method in brief: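 Cells: HepG2, transiently transfected. Construct: GAL4-UAS reporter units regulated by exogenous NR-Gal4 chimeras. Time: 24 h. Detection: reporter mRNA by RT-PCR, capillary electrophoresis, fluorescence. Baseline: DMSO, upward fitting.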

Measured: AC50

Transcription factor Sp1 (Homo sapiens), sequence (P08047 whole entry, looked up): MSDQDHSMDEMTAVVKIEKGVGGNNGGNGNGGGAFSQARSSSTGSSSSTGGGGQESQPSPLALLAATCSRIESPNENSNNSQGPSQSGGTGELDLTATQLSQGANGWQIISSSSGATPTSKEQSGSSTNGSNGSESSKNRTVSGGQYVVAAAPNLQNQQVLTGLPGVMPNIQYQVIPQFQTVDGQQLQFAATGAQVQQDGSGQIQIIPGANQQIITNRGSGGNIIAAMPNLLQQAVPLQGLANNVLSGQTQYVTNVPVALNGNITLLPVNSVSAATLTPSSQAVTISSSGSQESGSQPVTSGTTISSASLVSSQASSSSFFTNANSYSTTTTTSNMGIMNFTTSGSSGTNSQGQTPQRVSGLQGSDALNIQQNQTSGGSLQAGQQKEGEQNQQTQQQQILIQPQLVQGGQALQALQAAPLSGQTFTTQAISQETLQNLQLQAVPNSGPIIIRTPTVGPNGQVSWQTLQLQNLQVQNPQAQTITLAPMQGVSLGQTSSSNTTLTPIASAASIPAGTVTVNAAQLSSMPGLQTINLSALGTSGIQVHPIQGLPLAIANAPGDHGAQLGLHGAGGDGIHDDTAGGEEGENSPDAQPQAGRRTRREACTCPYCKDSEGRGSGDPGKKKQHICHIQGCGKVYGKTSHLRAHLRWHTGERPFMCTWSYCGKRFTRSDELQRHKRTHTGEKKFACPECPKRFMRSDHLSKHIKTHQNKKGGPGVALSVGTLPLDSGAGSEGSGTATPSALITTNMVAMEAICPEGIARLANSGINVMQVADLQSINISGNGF
Hepatocyte nuclear factor 6 (Homo sapiens), sequence (Q9UBC0 whole entry, looked up): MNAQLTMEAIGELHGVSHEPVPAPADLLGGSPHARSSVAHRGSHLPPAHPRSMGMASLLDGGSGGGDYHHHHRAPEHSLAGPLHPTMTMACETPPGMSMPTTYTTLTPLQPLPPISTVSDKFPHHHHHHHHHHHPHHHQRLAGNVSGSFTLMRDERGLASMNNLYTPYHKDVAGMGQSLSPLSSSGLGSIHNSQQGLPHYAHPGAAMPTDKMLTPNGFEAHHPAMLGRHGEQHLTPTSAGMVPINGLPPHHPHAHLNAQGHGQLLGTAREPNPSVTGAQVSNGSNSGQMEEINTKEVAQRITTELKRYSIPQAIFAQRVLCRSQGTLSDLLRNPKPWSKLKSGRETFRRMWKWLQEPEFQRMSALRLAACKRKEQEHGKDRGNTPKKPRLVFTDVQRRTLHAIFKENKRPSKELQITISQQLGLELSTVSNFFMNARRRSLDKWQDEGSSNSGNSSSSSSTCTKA
Paired box protein Pax-6 (Homo sapiens), sequence (P26367 whole entry, looked up): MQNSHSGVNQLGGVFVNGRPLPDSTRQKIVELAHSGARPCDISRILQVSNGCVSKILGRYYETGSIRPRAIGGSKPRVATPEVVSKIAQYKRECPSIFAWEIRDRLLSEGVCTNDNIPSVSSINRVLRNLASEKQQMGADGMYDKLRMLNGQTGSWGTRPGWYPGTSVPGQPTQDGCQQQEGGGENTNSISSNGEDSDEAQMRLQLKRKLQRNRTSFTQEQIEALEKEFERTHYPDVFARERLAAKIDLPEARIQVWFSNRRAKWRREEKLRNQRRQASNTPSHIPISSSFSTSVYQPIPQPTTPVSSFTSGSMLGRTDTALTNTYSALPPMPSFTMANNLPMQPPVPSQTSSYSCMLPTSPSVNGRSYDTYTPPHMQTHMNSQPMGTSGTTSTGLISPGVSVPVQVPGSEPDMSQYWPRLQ
Signal transducer and activator of transcription 3 (Homo sapiens), sequence (P40763 whole entry, looked up): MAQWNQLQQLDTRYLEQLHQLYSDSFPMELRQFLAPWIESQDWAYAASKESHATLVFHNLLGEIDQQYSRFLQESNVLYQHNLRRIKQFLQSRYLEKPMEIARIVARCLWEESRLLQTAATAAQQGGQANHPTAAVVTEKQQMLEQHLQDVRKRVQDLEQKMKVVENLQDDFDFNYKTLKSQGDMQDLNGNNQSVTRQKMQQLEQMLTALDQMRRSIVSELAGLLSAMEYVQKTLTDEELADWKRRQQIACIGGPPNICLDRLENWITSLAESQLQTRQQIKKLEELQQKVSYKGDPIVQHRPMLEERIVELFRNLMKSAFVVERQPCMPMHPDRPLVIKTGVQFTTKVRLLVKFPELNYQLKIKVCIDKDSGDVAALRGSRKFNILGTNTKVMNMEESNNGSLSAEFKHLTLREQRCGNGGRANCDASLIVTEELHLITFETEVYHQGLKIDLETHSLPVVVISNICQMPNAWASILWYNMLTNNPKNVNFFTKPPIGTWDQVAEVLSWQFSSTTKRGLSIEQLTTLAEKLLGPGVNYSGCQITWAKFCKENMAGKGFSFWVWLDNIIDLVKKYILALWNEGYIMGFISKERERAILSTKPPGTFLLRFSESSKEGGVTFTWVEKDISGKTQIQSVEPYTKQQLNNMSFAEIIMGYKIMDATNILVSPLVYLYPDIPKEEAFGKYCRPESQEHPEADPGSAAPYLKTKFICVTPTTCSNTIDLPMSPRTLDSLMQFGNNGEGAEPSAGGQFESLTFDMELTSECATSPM
Heat shock factor protein 1 (Homo sapiens), sequence (Q00613 whole entry, looked up, the tested form may be a part): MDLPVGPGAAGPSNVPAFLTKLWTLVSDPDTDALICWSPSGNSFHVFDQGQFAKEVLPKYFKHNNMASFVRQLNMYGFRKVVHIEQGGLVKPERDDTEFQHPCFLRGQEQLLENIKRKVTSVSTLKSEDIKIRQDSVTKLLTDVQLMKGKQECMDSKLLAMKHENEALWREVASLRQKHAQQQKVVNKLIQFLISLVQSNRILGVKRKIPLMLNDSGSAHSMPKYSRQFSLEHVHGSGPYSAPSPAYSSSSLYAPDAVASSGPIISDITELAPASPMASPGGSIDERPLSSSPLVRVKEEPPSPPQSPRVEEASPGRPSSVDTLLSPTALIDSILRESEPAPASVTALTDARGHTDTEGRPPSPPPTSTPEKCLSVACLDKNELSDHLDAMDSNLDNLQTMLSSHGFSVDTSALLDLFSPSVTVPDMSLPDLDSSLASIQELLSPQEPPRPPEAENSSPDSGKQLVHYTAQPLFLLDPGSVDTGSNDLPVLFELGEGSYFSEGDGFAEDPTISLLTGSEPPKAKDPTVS
Nuclear receptor subfamily 1 group I member 3 (Homo sapiens), sequence (Q14994 whole entry, looked up, the tested form may be a part): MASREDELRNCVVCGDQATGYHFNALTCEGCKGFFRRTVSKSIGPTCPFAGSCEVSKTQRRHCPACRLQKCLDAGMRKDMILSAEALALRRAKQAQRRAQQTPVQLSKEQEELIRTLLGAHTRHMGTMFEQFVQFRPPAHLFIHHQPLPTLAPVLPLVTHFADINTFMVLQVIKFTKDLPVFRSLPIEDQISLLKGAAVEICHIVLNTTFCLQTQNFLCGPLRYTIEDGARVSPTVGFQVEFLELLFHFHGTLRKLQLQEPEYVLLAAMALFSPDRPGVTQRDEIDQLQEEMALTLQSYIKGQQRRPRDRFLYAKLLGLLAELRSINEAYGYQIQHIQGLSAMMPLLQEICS
Estrogen receptor (Homo sapiens), sequence (P03372 whole entry, looked up, the tested form may be a part): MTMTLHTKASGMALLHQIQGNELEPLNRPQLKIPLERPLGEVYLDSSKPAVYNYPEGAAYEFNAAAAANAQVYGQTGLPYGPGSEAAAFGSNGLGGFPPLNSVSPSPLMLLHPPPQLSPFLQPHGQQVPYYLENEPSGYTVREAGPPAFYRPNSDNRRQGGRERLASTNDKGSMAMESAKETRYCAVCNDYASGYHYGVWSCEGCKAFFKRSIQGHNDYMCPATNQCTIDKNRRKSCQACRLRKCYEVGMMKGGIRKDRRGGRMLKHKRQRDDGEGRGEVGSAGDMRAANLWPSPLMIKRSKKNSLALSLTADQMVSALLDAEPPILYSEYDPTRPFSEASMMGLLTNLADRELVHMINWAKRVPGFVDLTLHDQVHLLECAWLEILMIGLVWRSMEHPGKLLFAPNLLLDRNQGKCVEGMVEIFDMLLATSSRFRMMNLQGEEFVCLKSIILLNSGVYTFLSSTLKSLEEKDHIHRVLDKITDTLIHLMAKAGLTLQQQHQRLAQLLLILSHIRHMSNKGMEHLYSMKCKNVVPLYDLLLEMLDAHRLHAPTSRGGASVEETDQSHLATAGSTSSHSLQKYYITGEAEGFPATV

C[C@H]1C(=O)O[C@@H]2CCN3CC=C(COC(=O)[C@](C)(O)[C@]1(C)O)[C@H]23
not listed: [17] | [18] | [19]
inactive: all other assays above

N#Cc1cccnc1
not listed: [3] | [12] | [18] | [19]
inactive: all other assays above

CC(C)CP(=S)(S)CC(C)C
active: [5] 38.6 µM
not listed: [6] | [12] | [16] | [19]
inactive: all other assays above

C=CCc1ccccc1O
active: [5] 29.3 µM | [19] 48.6 µM
not listed: [6] | [16] | [17] | [18]
inactive: all other assays above

Brc1ccc(Br)cc1
not listed: [12] | [18] | [19]
inactive: all other assays above

CC(c1ccccc1)(c1ccc(O)cc1)c1ccc(O)cc1
active: [2] 17.7 µM | [3] 16.3 µM | [4] 17.8 µM | [5] 2.92 µM | [10] 13.2 µM | [13] 16.9 µM | [16] 1.8 µM
not listed: [17] | [18] | [19]
inactive: all other assays above

CC(c1ccc(O)cc1)c1ccc(O)cc1
active: [2] 168 µM | [5] 27.6 µM
not listed: [3] | [6] | [16] | [18] | [19]
inactive: all other assays above

COc1nn(C(=O)NS(=O)(=O)c2ccccc2OC(F)(F)F)c(=O)n1C
not listed: [7] | [11] | [18] | [19]
inactive: all other assays above

CC(C)(C)c1ccccc1O
active: [1] 147 µM | [4] 165 µM | [5] 23.9 µM | [7] 160 µM | [8] 100 µM | [10] 163 µM | [16] 129 µM
not listed: [3] | [18] | [19]
inactive: all other assays above

c1ccc2sc(SNC3CCCCC3)nc2c1
active: [2] 159 µM | [3] 119 µM | [4] 154 µM | [5] 27 µM | [9] 184 µM | [10] 148 µM | [15] 34.4 µM
not listed: [16] | [19]
inactive: all other assays above

Cc1ccc(CCl)cc1
not listed: [12] | [19]
inactive: all other assays above

CCCCCCCCCCCCBr
not listed: [4] | [11] | [18] | [19]
inactive: all other assays above
